Results published in article PMC7862700, “An all-to-all approach to the identification of sequence-specific readers for epigenetic DNA modifications on cytosine”.

Assays:
Assay in all cases: DAPPL (digital affinity profiling via proximity ligation, sequencing); 10 mM Tris-HCl pH 7.5, 50 mM NaCl, 1 mM DTT, 4% glycerol, room temperature, 30 min; GST-TFs on glutathione beads, 16-mer random dsDNA library, 0.1% formaldehyde crosslink after washing; high values mean tight binding
Details in all cases: protein: recombinant; tags: N-terminal GST; dsDNA, one strand shown
ELK1 = target: T1, ELK1 (Homo sapiens, UniProt P19419 1-428)
T1 sequence: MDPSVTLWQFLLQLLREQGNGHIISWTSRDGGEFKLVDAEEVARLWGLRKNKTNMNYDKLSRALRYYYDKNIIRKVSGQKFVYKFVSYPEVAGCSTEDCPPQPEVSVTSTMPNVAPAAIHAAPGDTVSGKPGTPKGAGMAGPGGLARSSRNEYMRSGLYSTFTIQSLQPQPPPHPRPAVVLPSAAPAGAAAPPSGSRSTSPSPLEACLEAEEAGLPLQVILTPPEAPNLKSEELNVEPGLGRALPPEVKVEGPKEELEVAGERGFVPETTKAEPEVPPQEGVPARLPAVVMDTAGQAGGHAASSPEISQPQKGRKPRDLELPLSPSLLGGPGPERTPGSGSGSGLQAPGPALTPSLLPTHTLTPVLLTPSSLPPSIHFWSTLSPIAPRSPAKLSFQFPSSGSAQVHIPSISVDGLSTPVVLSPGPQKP
Procedure, shortened: (§1)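 Binding signal is each hexamer's read frequency for a factor divided by its frequency in the tag-only sample. The factors were GST-fused human transcription factors from yeast, captured on glutathione beads, DNA-barcoded and pooled with that sample. Pools were incubated with 200 nmole of a random double-stranded 16-mer DNA library in Tris/NaCl/DTT/glycerol buffer at room temperature for 30 min, then washed, crosslinked with 0.1% formaldehyde, proximity-ligated with BsaI/T4 ligase (1 h, 37 °C), PCR-amplified and sequenced on an Illumina NextSeq500.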

ERG = target: T2, ERG (Homo sapiens, UniProt P11308 1-479)
T2 sequence: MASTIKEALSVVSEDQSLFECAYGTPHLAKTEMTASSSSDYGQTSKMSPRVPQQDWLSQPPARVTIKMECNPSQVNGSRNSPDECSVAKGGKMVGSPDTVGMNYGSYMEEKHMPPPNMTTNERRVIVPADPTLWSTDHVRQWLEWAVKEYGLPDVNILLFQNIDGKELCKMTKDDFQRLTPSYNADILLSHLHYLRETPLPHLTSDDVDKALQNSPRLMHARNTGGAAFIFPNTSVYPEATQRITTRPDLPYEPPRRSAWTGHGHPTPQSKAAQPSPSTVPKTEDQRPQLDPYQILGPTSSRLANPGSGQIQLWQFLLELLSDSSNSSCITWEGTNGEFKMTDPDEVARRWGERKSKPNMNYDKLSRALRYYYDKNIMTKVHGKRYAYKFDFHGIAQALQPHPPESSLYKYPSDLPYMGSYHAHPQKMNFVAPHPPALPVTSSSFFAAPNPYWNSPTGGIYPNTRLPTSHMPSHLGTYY
Procedure, shortened: as §1

ELF1 = ELF1 (Homo sapiens, UniProt P32519 1-619)
Procedure, shortened: as §1

EHF = target: T3, EHF (Homo sapiens, UniProt Q9NZC4 1-300)
T3 sequence: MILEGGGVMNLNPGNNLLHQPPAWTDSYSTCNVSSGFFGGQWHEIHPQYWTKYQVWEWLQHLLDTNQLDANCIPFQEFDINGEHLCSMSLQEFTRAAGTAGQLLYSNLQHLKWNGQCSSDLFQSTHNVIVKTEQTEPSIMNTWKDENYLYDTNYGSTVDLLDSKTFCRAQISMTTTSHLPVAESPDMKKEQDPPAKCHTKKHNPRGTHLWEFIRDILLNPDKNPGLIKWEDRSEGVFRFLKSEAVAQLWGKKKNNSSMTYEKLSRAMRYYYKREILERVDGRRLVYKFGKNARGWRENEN
Procedure, shortened: as §1

SPI1 = SPI1 (Homo sapiens, UniProt P17947 1-270)
Procedure, shortened: as §1

SPIB = SPIB (Homo sapiens, UniProt Q01892 1-262)
Procedure, shortened: as §1

FEV = target: T4, FEV (Homo sapiens, UniProt Q99581 1-238)
T4 sequence: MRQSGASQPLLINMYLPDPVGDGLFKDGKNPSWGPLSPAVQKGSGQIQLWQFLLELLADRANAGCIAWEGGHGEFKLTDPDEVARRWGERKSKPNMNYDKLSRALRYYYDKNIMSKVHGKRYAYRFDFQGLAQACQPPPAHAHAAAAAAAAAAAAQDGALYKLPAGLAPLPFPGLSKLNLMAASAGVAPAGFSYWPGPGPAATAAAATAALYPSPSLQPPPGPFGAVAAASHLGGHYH
Procedure, shortened: as §1

ETV5 = ETV5 (Homo sapiens, UniProt P41161 1-510)
Procedure, shortened: as §1

ELF4 = ELF4 (Homo sapiens, UniProt Q99607 1-663)
Procedure, shortened: as §1

ELK4 = target: T5, ELK4 (Homo sapiens, UniProt P28324-2 1-405)
T5 sequence: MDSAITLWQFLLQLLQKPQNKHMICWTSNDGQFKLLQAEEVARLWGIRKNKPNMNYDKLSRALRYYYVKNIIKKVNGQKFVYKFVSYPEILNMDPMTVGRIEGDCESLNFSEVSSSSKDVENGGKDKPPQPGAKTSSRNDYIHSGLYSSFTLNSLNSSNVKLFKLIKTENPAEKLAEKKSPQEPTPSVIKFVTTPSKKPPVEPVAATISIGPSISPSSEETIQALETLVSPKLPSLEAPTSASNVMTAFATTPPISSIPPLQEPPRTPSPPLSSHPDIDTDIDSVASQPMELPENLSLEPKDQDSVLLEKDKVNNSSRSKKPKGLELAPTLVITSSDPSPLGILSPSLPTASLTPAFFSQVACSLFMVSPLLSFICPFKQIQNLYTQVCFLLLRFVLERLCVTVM
Procedure, shortened: as §1

ETV1 = ETV1 (Homo sapiens, UniProt P50549 1-477)
Procedure, shortened: as §1

ERF = target: T6, ERF (Homo sapiens, UniProt P50548 1-548)
T6 sequence: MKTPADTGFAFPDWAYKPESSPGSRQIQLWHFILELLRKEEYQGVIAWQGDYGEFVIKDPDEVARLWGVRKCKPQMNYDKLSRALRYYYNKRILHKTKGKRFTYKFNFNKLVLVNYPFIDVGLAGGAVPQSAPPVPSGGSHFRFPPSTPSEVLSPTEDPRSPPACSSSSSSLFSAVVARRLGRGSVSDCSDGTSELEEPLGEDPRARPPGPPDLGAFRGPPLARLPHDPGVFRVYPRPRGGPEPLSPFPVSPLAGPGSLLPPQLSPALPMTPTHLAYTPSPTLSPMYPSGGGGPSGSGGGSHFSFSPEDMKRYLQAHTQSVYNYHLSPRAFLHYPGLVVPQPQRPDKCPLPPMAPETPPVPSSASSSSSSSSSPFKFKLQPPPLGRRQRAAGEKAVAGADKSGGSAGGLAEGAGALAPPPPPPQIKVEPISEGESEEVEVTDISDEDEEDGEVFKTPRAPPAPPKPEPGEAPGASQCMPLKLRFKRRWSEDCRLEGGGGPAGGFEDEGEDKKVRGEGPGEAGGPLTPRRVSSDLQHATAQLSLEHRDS
Procedure, shortened: as §1

ETV3L = target: T7, ETV3L (Homo sapiens, UniProt Q6ZN32 1-361)
T7 sequence: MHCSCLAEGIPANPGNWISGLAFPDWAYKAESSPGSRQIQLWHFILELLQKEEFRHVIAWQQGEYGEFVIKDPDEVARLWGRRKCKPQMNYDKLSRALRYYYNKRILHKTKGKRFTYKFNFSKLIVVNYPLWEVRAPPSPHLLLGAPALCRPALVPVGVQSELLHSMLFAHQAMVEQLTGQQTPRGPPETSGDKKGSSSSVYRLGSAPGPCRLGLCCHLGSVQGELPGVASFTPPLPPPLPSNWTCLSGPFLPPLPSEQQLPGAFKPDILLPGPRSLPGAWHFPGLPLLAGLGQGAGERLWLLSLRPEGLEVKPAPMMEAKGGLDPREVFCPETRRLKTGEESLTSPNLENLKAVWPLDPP
Procedure, shortened: as §1

ETS2 = target: T8, ETS2 (Homo sapiens, UniProt P15036 1-469)
T8 sequence: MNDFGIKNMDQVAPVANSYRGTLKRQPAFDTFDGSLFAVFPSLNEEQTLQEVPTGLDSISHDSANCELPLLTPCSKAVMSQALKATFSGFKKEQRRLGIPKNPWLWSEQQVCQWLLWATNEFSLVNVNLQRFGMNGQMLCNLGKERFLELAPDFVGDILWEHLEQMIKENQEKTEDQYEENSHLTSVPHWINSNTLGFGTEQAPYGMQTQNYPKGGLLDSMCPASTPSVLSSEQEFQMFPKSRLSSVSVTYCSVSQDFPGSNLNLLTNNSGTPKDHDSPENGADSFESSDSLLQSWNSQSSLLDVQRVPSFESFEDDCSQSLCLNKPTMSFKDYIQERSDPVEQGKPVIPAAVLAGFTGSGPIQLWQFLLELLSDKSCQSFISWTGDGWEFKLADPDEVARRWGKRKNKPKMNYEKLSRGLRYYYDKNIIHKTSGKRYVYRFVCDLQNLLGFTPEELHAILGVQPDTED
Procedure, shortened: as §1

SPDEF = target: T9, SPDEF (Homo sapiens, UniProt O95238 1-335)
T9 sequence: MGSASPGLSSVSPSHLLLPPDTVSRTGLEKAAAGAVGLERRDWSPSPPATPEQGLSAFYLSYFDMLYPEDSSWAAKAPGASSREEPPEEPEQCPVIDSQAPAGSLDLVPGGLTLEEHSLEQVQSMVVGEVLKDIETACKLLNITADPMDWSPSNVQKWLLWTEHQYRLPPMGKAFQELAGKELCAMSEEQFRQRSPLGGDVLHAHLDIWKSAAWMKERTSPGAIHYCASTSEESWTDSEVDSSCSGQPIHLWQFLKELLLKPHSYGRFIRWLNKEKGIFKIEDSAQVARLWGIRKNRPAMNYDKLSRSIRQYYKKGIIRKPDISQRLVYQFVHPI
Procedure, shortened: as §1

ETV7 = target: T10, ETV7 (Homo sapiens, UniProt Q9Y603 1-341)
T10 sequence: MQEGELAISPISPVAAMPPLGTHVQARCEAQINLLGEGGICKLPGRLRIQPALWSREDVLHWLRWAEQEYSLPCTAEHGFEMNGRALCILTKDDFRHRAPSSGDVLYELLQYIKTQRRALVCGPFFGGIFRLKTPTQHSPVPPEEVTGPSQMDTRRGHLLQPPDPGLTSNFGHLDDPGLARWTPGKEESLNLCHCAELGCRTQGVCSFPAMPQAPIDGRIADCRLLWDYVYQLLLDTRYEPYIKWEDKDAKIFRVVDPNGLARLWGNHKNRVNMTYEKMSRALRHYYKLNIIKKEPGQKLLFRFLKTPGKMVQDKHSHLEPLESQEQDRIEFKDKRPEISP
Procedure, shortened: as §1

ETV3 = target: T11, ETV3 (Homo sapiens, UniProt P41162-2 1-143)
T11 sequence: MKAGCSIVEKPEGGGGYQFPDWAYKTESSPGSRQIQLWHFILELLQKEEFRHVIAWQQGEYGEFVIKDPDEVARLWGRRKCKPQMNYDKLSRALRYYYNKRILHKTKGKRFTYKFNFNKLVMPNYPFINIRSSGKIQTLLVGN
Procedure, shortened: as §1

ETV6 = ETV6 (Homo sapiens, UniProt P41212 1-452)
Procedure, shortened: as §1

Sequence of ELF1 (P32519 whole entry): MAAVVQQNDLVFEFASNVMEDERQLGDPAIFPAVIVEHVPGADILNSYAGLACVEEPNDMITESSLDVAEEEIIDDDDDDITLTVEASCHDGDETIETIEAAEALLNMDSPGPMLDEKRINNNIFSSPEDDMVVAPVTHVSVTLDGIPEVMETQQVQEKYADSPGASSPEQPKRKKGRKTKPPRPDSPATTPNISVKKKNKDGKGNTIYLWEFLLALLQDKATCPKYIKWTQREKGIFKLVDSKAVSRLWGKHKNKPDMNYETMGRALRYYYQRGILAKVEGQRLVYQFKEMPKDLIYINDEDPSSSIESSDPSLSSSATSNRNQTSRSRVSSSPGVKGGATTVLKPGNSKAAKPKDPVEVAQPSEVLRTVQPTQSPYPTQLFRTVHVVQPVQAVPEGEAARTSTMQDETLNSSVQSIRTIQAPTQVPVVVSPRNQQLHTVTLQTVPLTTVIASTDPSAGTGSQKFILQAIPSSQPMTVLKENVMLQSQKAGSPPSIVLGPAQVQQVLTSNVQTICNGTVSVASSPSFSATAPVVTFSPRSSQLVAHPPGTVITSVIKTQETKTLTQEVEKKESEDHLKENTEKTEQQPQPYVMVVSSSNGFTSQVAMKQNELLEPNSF
Sequence of ETV6 (P41212 whole entry): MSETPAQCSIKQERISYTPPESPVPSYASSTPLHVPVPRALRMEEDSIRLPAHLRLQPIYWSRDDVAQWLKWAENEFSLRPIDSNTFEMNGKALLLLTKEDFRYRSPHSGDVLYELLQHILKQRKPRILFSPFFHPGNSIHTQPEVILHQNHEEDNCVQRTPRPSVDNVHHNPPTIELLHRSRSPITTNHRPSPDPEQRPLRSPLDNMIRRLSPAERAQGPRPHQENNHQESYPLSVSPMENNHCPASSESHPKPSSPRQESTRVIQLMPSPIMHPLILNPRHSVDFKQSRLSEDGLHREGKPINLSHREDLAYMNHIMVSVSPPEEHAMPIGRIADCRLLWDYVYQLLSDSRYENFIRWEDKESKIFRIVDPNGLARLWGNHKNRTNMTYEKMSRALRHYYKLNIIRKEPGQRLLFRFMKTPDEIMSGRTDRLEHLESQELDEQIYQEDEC
Sequence of ETV5 (P41161 whole entry): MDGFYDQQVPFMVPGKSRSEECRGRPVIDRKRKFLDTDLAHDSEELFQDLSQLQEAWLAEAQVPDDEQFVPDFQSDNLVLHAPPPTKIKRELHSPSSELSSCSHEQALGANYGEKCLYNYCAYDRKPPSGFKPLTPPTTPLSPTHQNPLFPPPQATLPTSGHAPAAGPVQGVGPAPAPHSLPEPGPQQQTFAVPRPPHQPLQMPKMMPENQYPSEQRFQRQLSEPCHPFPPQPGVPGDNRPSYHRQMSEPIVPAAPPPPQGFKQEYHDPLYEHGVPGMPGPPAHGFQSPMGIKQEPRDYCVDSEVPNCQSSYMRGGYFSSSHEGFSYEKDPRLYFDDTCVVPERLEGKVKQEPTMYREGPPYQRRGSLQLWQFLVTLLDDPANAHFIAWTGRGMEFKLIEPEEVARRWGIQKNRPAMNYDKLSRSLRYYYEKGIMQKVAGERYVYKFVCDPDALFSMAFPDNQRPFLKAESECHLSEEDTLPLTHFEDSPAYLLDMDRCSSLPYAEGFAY
Sequence of ETV1 (P50549 whole entry): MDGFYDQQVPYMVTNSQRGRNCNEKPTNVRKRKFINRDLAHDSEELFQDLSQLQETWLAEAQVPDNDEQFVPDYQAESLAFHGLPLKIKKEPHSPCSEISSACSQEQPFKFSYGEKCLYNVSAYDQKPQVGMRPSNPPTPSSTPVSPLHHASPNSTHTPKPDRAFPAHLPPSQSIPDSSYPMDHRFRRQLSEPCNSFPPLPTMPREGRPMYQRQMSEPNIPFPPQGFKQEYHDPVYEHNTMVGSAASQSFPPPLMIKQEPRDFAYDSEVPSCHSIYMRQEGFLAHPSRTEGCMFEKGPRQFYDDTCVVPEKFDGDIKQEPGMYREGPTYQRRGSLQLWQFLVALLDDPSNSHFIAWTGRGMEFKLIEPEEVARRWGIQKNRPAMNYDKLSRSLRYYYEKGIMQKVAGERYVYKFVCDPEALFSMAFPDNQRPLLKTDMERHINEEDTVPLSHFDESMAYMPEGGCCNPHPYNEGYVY
Sequence of ELF4 (Q99607 whole entry): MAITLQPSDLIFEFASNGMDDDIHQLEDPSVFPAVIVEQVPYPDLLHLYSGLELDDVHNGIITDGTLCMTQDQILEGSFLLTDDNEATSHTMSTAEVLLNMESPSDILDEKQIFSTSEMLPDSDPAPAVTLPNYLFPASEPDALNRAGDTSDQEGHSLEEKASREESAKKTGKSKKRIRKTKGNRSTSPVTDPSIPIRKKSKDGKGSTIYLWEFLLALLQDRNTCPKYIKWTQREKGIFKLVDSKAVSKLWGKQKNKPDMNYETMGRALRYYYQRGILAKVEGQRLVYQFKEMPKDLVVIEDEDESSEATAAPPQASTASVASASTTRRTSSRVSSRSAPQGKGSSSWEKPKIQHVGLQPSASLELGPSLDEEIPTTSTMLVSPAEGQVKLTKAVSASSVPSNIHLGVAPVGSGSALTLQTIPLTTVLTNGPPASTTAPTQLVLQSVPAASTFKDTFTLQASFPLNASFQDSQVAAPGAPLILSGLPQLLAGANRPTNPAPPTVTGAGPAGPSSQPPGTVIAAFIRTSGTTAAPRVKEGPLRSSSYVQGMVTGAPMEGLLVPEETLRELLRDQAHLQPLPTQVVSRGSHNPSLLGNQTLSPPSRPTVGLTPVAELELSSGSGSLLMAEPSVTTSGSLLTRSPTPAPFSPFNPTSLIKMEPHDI
Sequence of SPIB (Q01892 whole entry): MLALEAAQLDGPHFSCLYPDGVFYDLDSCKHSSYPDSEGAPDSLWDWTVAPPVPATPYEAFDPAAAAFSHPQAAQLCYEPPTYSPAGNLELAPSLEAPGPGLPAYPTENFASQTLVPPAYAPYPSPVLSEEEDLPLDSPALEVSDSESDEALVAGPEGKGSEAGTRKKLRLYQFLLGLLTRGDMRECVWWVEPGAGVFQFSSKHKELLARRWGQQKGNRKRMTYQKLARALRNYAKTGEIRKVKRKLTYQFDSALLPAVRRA

Question: Which binding signal (ELK1) does the source give for TGTTGT here?
Answer: Its binding signal is 1.15 fold enrichment (6-mer frequency, TF over GST control).

Question: And the binding signal (ERG)?
Answer: The binding signal was 1.08 fold enrichment (6-mer frequency, TF over GST control).

Question: What about the binding signal (ELF1) of the same sequence?
Answer: Its binding signal is 1.13 fold enrichment (6-mer frequency, TF over GST control).

Question: And the binding signal (EHF)?
Answer: The binding signal was 1.09 fold enrichment (6-mer frequency, TF over GST control).

Question: What about the binding signal (SPI1) of the same sequence?
Answer: The binding signal was 1.1 fold enrichment (6-mer frequency, TF over GST control).

Question: What about the binding signal (SPIB) of the same sequence?
Answer: Its binding signal is 1.12 fold enrichment (6-mer frequency, TF over GST control).

Question: And the binding signal (FEV)?
Answer: Its binding signal is 1.11 fold enrichment (6-mer frequency, TF over GST control).

Question: And the binding signal (ETV5)?
Answer: Its binding signal is 1.08 fold enrichment (6-mer frequency, TF over GST control).

Question: What about the binding signal (ELF4) of the same sequence?
Answer: The binding signal was 1.11 fold enrichment (6-mer frequency, TF over GST control).

Question: What about the binding signal (ELK4) of the same sequence?
Answer: The binding signal was 1.24 fold enrichment (6-mer frequency, TF over GST control).

Question: What about the binding signal (ETV1) of the same sequence?
Answer: Its binding signal is 1.2 fold enrichment (6-mer frequency, TF over GST control).

Question: What about the binding signal (ERF) of the same sequence?
Answer: The binding signal was 1.02 fold enrichment (6-mer frequency, TF over GST control).

Question: And the binding signal (ETV3L)?
Answer: Its binding signal is 1.15 fold enrichment (6-mer frequency, TF over GST control).

Question: And the binding signal (ETS2)?
Answer: Its binding signal is 1.05 fold enrichment (6-mer frequency, TF over GST control).

Question: And the binding signal (SPDEF)?
Answer: Its binding signal is 1.21 fold enrichment (6-mer frequency, TF over GST control).

Question: And the binding signal (ETV7)?
Answer: The binding signal was 1.14 fold enrichment (6-mer frequency, TF over GST control).

Question: And the binding signal (ETV3)?
Answer: The binding signal was 1.14 fold enrichment (6-mer frequency, TF over GST control).

Question: What about the binding signal (ETV6) of the same sequence?
Answer: The binding signal was 1.11 fold enrichment (6-mer frequency, TF over GST control).
